Shown are actives, neighbours in structure and some others; about 2.7% of the full set was active somewhere.
EWS-Fli block: inhibitors of EWS/Fli oncoprotein transcriptional activity. A673 NR0B1-luciferase reporter, viability-normalised. inhibition, % at 12.6 µM. 0.67% of 350,000 active. AID 651661;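 active = mean inhibition of at least 50% after viability correction, with every replicate also passing that limit; inconclusive = mean reaches 50% but only one of two replicates passes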;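 note: firefly luciferase signal divided by Alamar Blue viability fluorescence both relative to DMSO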
HIV Env fusion: blocks HIV Env-driven cell-cell fusion. 1.1% of 360,000 active. inhibition, % at 12.3 µM. HeLa-JRFL Env/CEM21 cell fusion, luciferase. AID 651610;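 active = mean replicate inhibition score of at least 50 and every replicate individually at or above 50; inconclusive = only one of the two criteria met; inactive = mean below 50 and not all replicates reaching 50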;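 note: 0% = plate neutral controls and 100% = maraviroc near 300 nM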
PGC1a acetyl inh: lowers PGC1a acetylation signal in U2OS cells; AlphaScreen anti-acetyl-lysine; with virally co-expressed GCN5 acetyltransferase; inhibition, % at 15.6 µM; 0.17% of 350,000 active; AID 651687;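 active = every replicate shows inhibition of at least 40%; inconclusive = mean inhibition at least 40% but some replicate below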;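 note: 0% = neutral control wells and 100% = positive control wells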
INS-1E GSIS act: primary screen for activators of insulin secretion dependent on glucose, INS-1E cells, GLuc reporter luminescence; INS-1E GLuc reporter insulin secretion, 2-3 h; activation, % at 16.6 µM; 0.61% of 370,000 active;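 active = lowest replicate activation of at least 40%, so every replicate reaches that level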;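 note: 0% = median of neutral control wells and 100% = median of IBMX positive control wells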
PAX8 reporter: PAX8 transcriptional activity inhibition; RMG-I TPO-luciferase reporter, SteadyGlo, 24 h; inhibition, % at 12.6 µM; 1.2% of 360,000 active; AID 652154;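 active = mean replicate inhibition at least 60% with every replicate also reaching 60%; inconclusive = only one of the two criteria is met; inactive = mean below 60% and not all replicates reaching 60%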;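 note: luciferase light reporting Pax8 driven TPO promoter activity; plate controls were median of neutral control wells for no effect and mitoxantrone controls for full effect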
CFTR F508del cor: CFTR F508del correction in bronchial cells | CFBE cells, YFP halide quenching; stimulated with forskolin plus potentiator P3; % fluorescence drop versus neutral controls | activity (quench increase), % at 7.58 µM | 0.36% of 350,000 active | AID 720511;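 active = mean added fluorescence quench of at least 8% versus neutral control, with both replicates also reaching 8%; inconclusive = only one of the mean or replicate conditions met; inactive = mean below 8% and not both replicates reaching 8%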;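 note: cells transiently co-express mutant CFTR-F508del with the halide-sensitive YFP; corrector assay measuring rescue of mutant channel to the surface after 24 h compound exposure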
An asterisk follows results filed as active; i = inactive; ? = inconclusive; · = no result given; [ ] = another dose, or the depositor's remark.

SMILES	EWS-Fli block	HIV Env fusion	PGC1a acetyl inh	INS-1E GSIS act	PAX8 reporter	CFTR F508del cor
CCSc1nc2ccccc2n1CC(=O)OC	·	29	-8	·	·	·
Cc1cccc(Nc2nc(N)nc(N)c2N=O)c1	-5	-30	·	19	-6	0
CN(C(=O)c1ccccc1C(=O)OCC(=O)Nc1ccc(OC(F)F)cc1)c1ccccc1	5	·	-4	-19	-5	-5
C[C@@H]1CN([C@@H](C)CO)C(=O)Cc2cc(NS(C)(=O)=O)ccc2O[C@@H]1CN(C)Cc1ccc(-c2ccccc2)cc1	·	2[16.7 µM]	-6	-9	5	-1
CCCc1c(-c2ccc(OC)cc2)ncn1CCc1ccccc1OC	26	13	·	-37	18	7
Cc1ccc2c(CN3CCN(S(=O)(=O)c4ccc5c(c4)OCCO5)CC3)cc(=O)oc2c1C	·	93*	-8	·	·	·
CCOc1ncccc1C(=O)NCCc1ccc(S(N)(=O)=O)cc1	-2	4	16	13	-7	3
CO[C@@H]1CN(C)C(=O)c2ccc(NC(=O)NC(C)C)cc2OC[C@H](C)N(CC2CC2)C[C@H]1C	8	-5[16.7 µM]	7	1	9	-2
CNC[C@@H]1Oc2ccc(NS(=O)(=O)c3c(C)noc3C)cc2CC(=O)N([C@H](C)CO)C[C@H]1C	-8	-16[16.7 µM]	8	18	-8	0
O=C(C[C@@H]1C=C[C@@H](NC(=O)c2cccc(F)c2)[C@@H](CO)O1)Nc1nccs1	4	18[16.7 µM]	-4	11	4	-1
CCCNC(=O)N(C)C[C@H]1Oc2ncc(C#CC3(O)CCCC3)cc2C(=O)N([C@@H](C)CO)C[C@@H]1C	-13	6[16.7 µM]	1	6	-9	0
NS(=O)(=O)c1ccc(NNC(=O)c2ccc(Br)o2)c([N+](=O)[O-])c1	-5	·	12	-4	10	8.0*
Cc1ccc(C(C(=O)NC2CCCCC2)N(C(=O)Cc2c[nH]c3ccccc23)c2ccccc2)o1 (stereo unspecified)	·	112*	-19	·	·	·
COC(=O)c1c(NC(=O)C(Cl)Cl)sc2c1C(C(=O)OC)CC2 (stereo unspecified)	38	-82	·	-1	64*	0
C#CC[N+](C)(C)CCCCCCCC	7	16	·	9	1	0
COc1ccc(Nc2cc(C)nc3ccc(OC)cc23)cc1	24	1	12	16	0	-1
COc1ccc(OCC(=O)NNc2c3ccccc3nc3ccccc23)cc1	·	59*	-7	·	·	·
CO[C@@H]1CN(C)C(=O)c2cc(NC(=O)c3ccc4c(c3)OCO4)ccc2OC[C@H](C)NC[C@H]1C	1	-10[16.7 µM]	-6	6	0	-1
CCCNC(=O)c1cc2c(c(-c3cccc(-c4ccncc4)c3)n1)[C@@H](CCO)N(S(=O)(=O)CC)C2	8	·	1	-10	-8	2
C[C@H]1CN([C@@H](C)CO)S(=O)(=O)c2ccc(-c3ccc(C(=O)N(C)C)cc3)cc2O[C@H]1CN(C)C(=O)C1CCCCC1	-1	11[16.7 µM]	9	-1	·	-2
COCCNc1nc(Nc2ccc(C)cc2C)c2sccc2n1	?	-119	·	-5	49	10*
O=C1c2ccccc2C(=O)N1CC(O)CNc1ccc(Br)cc1 (stereo unspecified)	-2	-12	1	·	82*	·
C[C@@H]1CCCCO[C@@H](CN(C)C(=O)c2ccccc2)[C@@H](C)CN([C@H](C)CO)C(=O)c2cc(NC(=O)Nc3ccc(C(F)(F)F)cc3)ccc2O1	-13	6[16.7 µM]	13	9	15	1
O=C(Nc1cccc(NC(=O)c2cccs2)c1)c1ccc([N+](=O)[O-])o1	14	-60	-94	-14	101*	-8
CCCCCc1cc(=O)oc2c(C(CCN3CCCCC3)c3ccc4c(c3)OCO4)c(OC)cc(OC)c12 (stereo unspecified)	21	-8	15	95	88*	1
SMILES	EWS-Fli block	HIV Env fusion	PGC1a acetyl inh	INS-1E GSIS act	PAX8 reporter	CFTR F508del cor
CCCNC(=O)N1C[C@H]2[C@@H](c3ccccc31)[C@H](CO)N2Cc1ccc(OC)cc1	3	·	-13	1	8	2
CCCCn1c(N2CCCC2)nc2c1c(=O)[nH]c(=O)n2C	-14	6	7	84*	11	2
CC(CCc1ccccc1)NC(=O)COC(=O)c1ccc(S(C)(=O)=O)c([N+](=O)[O-])c1 (stereo unspecified)	5	19	·	9	-12	-4
CNC(=S)N/N=C/C1=CCC2CC1C2(C)C (stereo unspecified)	3	·	·	-9	33	-2
CC1CCN(CCc2nc3cc(NS(=O)(=O)c4ccc(F)cc4)ccc3n2C)CC1	·	18	25	0	56	·
COc1cccc(CNC23CC4CC(CC(C4)C2)C3)c1OCc1ccccc1	32	62*	-31	-47	10	-1
COc1ccc(N(C)S(=O)(=O)c2cccc(C(=O)NCC3CCCCC3)c2)cc1	5	11	·	-40	15	8.7*
Cc1ccc(S(=O)(=O)Nc2ccc3c(c2)C(=O)N([C@H](C)CO)C[C@H](C)[C@@H](CN(C)Cc2ccc(Cl)c(Cl)c2)OCCCC[C@@H](C)O3)cc1	18	-21[16.7 µM]	7	-8	20	0
COc1ccc2cc(C(=O)N/N=C/c3cc(OC)c(OC)c(OC)c3)[nH]c2c1	-22	-5	·	-24	-9	3
Oc1ccc2ccccc2c1-c1sc(Nc2ccccc2)n[n+]1-c1ccc(F)cc1	4	-3	·	·	13	3
CCOC(=O)C1(Cc2ccc(OC)cc2)CCN(C(=O)CN2CCCCC2=O)CC1	-15	-11	-4	-4	92*	0
